From ChEMBL document CHEMBL5308504, “Tm Shift (DSF) assay results for EUbOPEN Chemogenomics Library” (2023)
Several values for one entry are separate records, joined by “and”; a condition that tells them apart may be missing. Identical values can stand only once.

Columns and labels:
Settings in all cases: Compound concentration 20.0 uM, Protein concentration 2.0 uM, Result type QC Liability
[1] = target: Tyrosine-protein kinase ABL1 (Homo sapiens) (UniProt P00519)
[2] = target: Cyclin-dependent kinase 2 (Homo sapiens) (UniProt P24941)
[3] = target: Casein kinase I isoform delta (Homo sapiens) (UniProt P48730)
[4] = target: Glycogen synthase kinase-3 beta (Homo sapiens) (UniProt P49841)
[5] = target: Mitogen-activated protein kinase 1 (Homo sapiens) (UniProt P28482)
[6] = target: T1, Aurora kinase A (Homo sapiens) (UniProt O14965)
T1 sequence (whole entry): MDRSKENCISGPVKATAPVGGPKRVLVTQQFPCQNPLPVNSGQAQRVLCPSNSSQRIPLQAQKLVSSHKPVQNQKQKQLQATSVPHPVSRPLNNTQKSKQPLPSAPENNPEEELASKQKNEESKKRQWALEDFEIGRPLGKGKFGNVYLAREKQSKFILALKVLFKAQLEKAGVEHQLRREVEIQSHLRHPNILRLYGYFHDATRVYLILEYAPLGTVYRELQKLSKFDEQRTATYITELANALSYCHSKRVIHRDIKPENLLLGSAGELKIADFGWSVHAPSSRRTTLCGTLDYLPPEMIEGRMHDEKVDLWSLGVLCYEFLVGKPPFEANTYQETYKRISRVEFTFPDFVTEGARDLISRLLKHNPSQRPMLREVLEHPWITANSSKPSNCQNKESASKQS

Chain of Glycogen synthase kinase-3 beta (Homo sapiens) (P49841 whole entry, looked up): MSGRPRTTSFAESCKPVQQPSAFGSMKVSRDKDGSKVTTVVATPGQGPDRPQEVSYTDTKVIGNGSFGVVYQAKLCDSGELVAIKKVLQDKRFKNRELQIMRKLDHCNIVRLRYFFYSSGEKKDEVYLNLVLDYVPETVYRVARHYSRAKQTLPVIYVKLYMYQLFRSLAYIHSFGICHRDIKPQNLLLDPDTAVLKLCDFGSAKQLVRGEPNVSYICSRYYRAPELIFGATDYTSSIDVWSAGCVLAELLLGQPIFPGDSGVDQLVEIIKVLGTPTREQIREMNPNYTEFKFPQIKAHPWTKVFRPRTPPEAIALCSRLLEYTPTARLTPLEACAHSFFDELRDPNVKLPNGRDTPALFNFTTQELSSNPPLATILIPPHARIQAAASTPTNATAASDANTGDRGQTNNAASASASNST
Chain of Tyrosine-protein kinase ABL1 (Homo sapiens) (P00519 whole entry): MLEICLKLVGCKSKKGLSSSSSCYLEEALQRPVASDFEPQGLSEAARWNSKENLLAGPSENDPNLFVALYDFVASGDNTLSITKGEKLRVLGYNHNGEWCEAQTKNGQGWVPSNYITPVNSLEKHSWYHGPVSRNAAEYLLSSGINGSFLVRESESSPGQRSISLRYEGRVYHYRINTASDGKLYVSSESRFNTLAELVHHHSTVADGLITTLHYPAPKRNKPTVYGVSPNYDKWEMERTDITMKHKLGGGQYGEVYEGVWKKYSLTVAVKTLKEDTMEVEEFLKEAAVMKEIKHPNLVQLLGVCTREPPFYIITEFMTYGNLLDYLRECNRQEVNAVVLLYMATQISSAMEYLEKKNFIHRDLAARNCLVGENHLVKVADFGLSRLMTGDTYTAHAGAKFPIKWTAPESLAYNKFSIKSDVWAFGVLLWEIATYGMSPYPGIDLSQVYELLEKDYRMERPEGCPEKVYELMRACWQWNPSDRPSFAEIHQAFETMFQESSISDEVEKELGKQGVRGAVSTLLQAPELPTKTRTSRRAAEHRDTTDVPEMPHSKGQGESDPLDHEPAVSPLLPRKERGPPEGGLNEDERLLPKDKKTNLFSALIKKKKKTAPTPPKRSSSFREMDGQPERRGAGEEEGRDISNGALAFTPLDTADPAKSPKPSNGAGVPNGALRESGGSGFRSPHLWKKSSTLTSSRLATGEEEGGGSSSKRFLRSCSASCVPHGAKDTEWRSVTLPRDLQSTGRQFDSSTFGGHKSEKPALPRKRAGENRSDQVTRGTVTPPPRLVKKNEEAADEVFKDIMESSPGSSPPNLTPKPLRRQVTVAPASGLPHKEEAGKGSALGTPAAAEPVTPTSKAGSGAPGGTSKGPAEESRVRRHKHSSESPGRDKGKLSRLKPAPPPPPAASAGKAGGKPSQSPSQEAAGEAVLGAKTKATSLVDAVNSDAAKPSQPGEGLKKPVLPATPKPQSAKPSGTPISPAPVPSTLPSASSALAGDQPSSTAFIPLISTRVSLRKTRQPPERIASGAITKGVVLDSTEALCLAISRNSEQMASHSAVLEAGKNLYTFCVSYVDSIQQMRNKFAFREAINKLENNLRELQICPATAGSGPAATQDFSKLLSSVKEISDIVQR
Chain of Casein kinase I isoform delta (Homo sapiens) (P48730 whole entry, looked up, canonical isoform): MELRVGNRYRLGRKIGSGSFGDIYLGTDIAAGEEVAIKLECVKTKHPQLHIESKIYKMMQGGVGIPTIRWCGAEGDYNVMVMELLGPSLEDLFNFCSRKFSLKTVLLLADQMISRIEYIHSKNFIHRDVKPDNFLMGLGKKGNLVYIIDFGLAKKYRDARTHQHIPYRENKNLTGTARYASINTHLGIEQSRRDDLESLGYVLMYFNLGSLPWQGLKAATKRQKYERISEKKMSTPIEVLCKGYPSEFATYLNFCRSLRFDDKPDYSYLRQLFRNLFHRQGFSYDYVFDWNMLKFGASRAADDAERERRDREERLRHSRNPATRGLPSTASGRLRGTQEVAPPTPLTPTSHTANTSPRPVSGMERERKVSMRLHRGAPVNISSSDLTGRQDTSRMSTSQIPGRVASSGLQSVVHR
Chain of Mitogen-activated protein kinase 1 (Homo sapiens) (P28482 whole entry): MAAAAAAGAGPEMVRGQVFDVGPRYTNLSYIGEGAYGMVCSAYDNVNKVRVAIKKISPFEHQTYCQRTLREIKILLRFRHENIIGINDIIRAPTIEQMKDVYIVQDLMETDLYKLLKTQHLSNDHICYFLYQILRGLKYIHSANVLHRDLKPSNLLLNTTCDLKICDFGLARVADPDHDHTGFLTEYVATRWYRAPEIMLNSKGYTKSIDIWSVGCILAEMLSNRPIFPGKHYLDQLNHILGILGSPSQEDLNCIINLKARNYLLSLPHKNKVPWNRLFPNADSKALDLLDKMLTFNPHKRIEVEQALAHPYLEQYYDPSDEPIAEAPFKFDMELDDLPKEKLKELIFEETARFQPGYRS

Row | Compound | ΔTm [1] | ΔTm [2] [°C] | ΔTm [3] | ΔTm [4] | ΔTm [5] | ΔTm [6]
1 | COc1ccc(CSc2nnc(-c3ccc4ncsc4c3)o2)cc1C(F)(F)F | -6.63 °C | 0.54 | -10.2 °C | -9.01 °C | -8.68 °C | 1.22 °C
2 | CN(C)c1ccc(-c2cc3ncccc3c(OCCCCO)n2)cc1 | 5.68 °C | 0.73 | 1.32 °C | 0.13 °C | 0.3 °C | 8.85 °C
3 | CNc1oc(-c2cccc3ccccc23)nc1C#N | 0.54 °C | 0.95 | -0.04 °C | 0.49 °C | 0.02 °C | 0.57 °C
4 | COc1cc(C(=O)NCCOCCOCCOCC(=O)N[C@H](C(=O)N2C[C@@H](O)C[C@H]2C(=O)NCc2ccc(-c3scnc3C)cc2)C(C)(C)C)ccc1Nc1ncc(C(F)(F)F)c(Oc2cccc3c2C(=O)CC3)n1 | -2.56 °C | -4.04 | 0.94 °C | 0 °C | 0.73 °C | 0.94 °C
5 | Cc1ncsc1-c1ccc(CNC(=O)[C@@H]2C[C@H](O)CN2C(=O)[C@@H](NC(=O)C2(F)CC2)C(C)(C)C)c(OCCOc2ccc(CN3CCN(c4cc(-c5ccccc5O)nnc4N)CC3)cc2)c1 (relative stereo) | 0.51 °C | 2.76 | 6.03 °C | 0.29 °C | 0.5 °C | 3.42 °C
6 | CCn1ccc(Nc2ncc3c(n2)-c2c(nn(C)c2-c2ccc(-c4cnn(C)c4)cc2Cl)CC3)n1 | 3.73 °C | 5.04 | 2.25 °C | 5.78 °C | 0.81 °C | 6.95 °C
7 | CCc1nc(-c2cccc(C)c2)c(-c2ccnc(NC(=O)c3ccccc3)c2)s1 | 1.26 °C | -1.36 | 4.93 °C | -1.07 °C | -0.25 °C | -1.25 °C
8 | CCN(C(=O)c1cc(F)ccc1Oc1cncnc1N1CC2(CCN(C[C@H]3CC[C@H](NS(=O)(=O)CC)CC3)CC2)C1)C(C)C | 0.01 °C | 0.94 | -0.25 °C | -0.47 °C | 0.35 °C | -1.01 °C
9 | C=C(F)C(=O)N1CCN(c2nc(OC[C@@H]3CCCN3C)nc3c2CCN(c2cccc4cccc(Cl)c24)C3)C[C@@H]1CC#N | -0.03 °C | 0.01 | 0.31 °C | 0.36 °C | 0.14 °C | -0.49 °C
10 | O=C(O)[C@]1(Cc2cccc(Nc3nccs3)n2)CC[C@@H](Oc2cccc(Cl)c2F)CC1 | 17.2 °C | 5.36 | 1.53 °C | 8.49 °C | 1.32 °C | 25.4 °C
11 | CCOC(=O)Nc1ccc2c(c1)N(C(=O)CN(CC)CC)c1ccccc1CC2 | 0.17 °C | 0.57 | 0.58 °C | -0.12 °C | 0.19 °C | -1.06 °C
12 | COc1ccccc1-c1cc(Nc2cccc(CS(N)(=O)=O)c2)ncn1 | 2.06 °C | 2.08 | -0.11 °C | 4.1 °C | -0.04 °C | 0.53 °C
13 | CNc1ncc2cc(-c3ccc(-c4ncccc4F)cc3Cl)c(=O)n(C[C@H]3OC[C@H](N)CO3)c2n1 | 4.27 °C | 1.01 | 0.79 °C | -0.51 °C | 3.43 °C | 4.87 °C
14 | O=C(O)CCCCN(CCc1cc(F)ccc1OCc1ccc(-c2ccc(C(F)(F)F)cc2)cc1)Cc1ccc(C(=O)O)cc1 | 0.64 °C | -0.19 | 0.21 °C | -1.11 °C | -0.69 °C | 0.32 °C
15 | O=C1COc2cc(C(=O)N(Cc3ccc(C(=O)Nc4ccncn4)cc3)C3CC3)ccc2N1 | 0.5 °C | 0.47 | -0.01 °C | -0.19 °C | 0.31 °C | 0.08 °C
16 | CCOC(=O)c1ccc(CN(Cc2ccc(-c3cccc(S(C)(=O)=O)c3)cc2)S(=O)(=O)c2c(C)cc(C)cc2C)o1 | -2.07 °C | -2 | -1.52 °C | -0.28 °C | -3 °C | -3.1 °C
17 | Cc1cccc(-c2nn3c(c2-c2ccnc4ccc(C(N)=O)cc24)CCC3)n1 | 1.72 °C | 0.75 | 3.53 °C | 3.04 °C | 0.51 °C | -0.95 °C
18 | COc1cc(F)ccc1-c1ncnc(Nc2cccc(C[S@](C)(=N)=O)c2)n1 | 2.58 °C | 3.09 | 0.27 °C | 10.1 °C | 0.36 °C | 3.39 °C

Row | Compound | ΔTm [1] | ΔTm [2] [°C] | ΔTm [3] | ΔTm [4] | ΔTm [5] | ΔTm [6]
19 | Cc1[nH]c2c(N3CCCCC3)c(-c3ccccc3)nn2c(=O)c1-c1ccc(O)cc1 | 0.05 °C | 0.91 | 1.23 °C | -0.79 °C | 0.43 °C | -0.38 °C
20 | Cc1c(CCC(=O)O)cccc1NC(=O)[C@@H](c1ccc(-c2cncc(Cl)c2)c(F)c1)C1CCCC1 | 1.34 °C | -0.35 | -0.06 °C | 0.61 °C | -0.61 °C | 4.78 °C
21 | CC(=O)N1CCC(c2ccc(C(=O)NC3=NCCN3)cc2C(F)(F)F)CC1 | 0.33 °C | 0.15 | 0.3 °C | -0.03 °C | 0.1 °C | -0.15 °C
22 | COC[C@@H](C)N[C@H]1CC[C@H](Nc2cc(-c3cccc(NCC4(C#N)CCOCC4)n3)c(Cl)cn2)CC1 | 0.33 °C | -1.43 | 0.03 °C | -0.08 °C | 0.43 °C | 0.38 °C
23 | CNc1[nH]c(Nc2ccc(C(=O)N3CCOCC3)cc2OC)nc2ncc(Cl)c1-2 | 0.1 °C | -0.26 | 4.5 °C | -1.11 °C | 0.86 °C | 1 °C
24 | O=C(O)CCCN1CCC[C@H]1COc1ccc(Oc2ccc(Cl)cc2)cc1 | 0.14 °C | 0.25 | -0.11 °C | -0.15 °C | -0.08 °C | -0.43 °C
25 | O=C1CN(c2ccccc2F)C(NCCN2CCOCC2)=C1c1nc2cc(Br)ccc2c(=O)[nH]1 | 0.38 °C | 0.68 | 0.32 °C | 0.31 °C | 0.23 °C | 0.17 °C
26 | COc1cc(-c2cc3ncccc3c(O[C@H](C)[C@H]3CNC(=O)C3)n2)cc(OC)c1OC | 3.69 °C and 3.1 °C | 0.94 | 3.55 °C and 2.97 °C | -0.33 °C and -0.99 °C | 1.84 °C and 1.51 °C | 9.58 °C and 8.08 °C
27 | COc1cc2c(cc1CC=C(C)C)C(=O)C[C@@H](c1ccc(O)cc1)O2 | 0.53 °C | 1.21 | 1.23 °C | -0.03 °C | 0.34 °C | -1.38 °C
28 | O=C(O)c1ccc2c(c1)nc(NCc1ccccc1)c1ncncc12 | 0.29 °C | 1.34 | 0.62 °C | 1.21 °C | 0.05 °C | 1.85 °C
29 | CCOC(=O)CS(=O)(=O)c1ccc([C@@H](CO)NC(=O)c2cc3c(Cl)c(Cl)c(C)cc3n2C)cc1 | -1.39 °C | 0.21 | 1.93 °C | -1.8 °C | 0.66 °C | -4.67 °C
30 | CN(C)C(=O)Cn1cc(-c2nc(C3(c4ccc(-c5cnc(N)nc5)cc4)CC3)no2)cn1 | 0.7 °C | 0.53 | 0.13 °C | -0.37 °C | 0.16 °C | 1.51 °C
31 | Cc1cc2ncnn2cc1Nc1ncc2c(n1)n(C1CCOCC1)c(=O)n2C | -0.11 °C | 0.84 | 0.63 °C | 1.17 °C | 1.17 °C | 0.06 °C
32 | CNC(=O)c1c(F)cccc1Nc1nc(Nc2cc3c(cc2OC)CCN3C(=O)CN(C)C)nc2[nH]ccc12 | -0.29 °C | 0.06 | 1.14 °C | -0.64 °C | 1 °C | 0.07 °C
33 | C[C@H](NC(=O)c1cnc2n1[C@](C)(Cc1ccc(C#N)cc1)C(=O)N2c1cc(Cl)c(F)c(Cl)c1)C(=O)NC1(c2ccccn2)CC1 | 0.04 °C | 0.07 | 0.77 °C | -3.42 °C | 10.2 °C | 0.19 °C
34 | O=C(O)c1cccc(C2=C(c3cc(Cl)ccc3OCc3ccc(F)cc3F)CCC2)n1 | -0.85 °C | -1.05 | -0.59 °C | 0 °C | -0.17 °C | -0.7 °C
35 | CCN(C)C(=O)c1ccc2c(c1)NC(=O)/C2=C(\NC1CCN(C)CC1)c1ccccc1 | -0.14 °C | 0.01 | 0.23 °C | 2.01 °C | 0.03 °C | -0.37 °C
36 | CCCS(=O)(=O)Nc1ccc(F)c(Nc2ncnc3cnc(-n4cnc(C)c4)nc23)c1F | 1.19 °C | 1.1 | 0.17 °C | 0.89 °C | 0.39 °C | -0.24 °C
